Assay outcomes deposited in PubChem by National Center for Advancing Translational Sciences (NCATS).
TDP1 cell noCPT: qHTS for Inhibitors of human tyrosyl-DNA phosphodiesterase 1 (TDP1): qHTS in cells in absence of CPT; 420,000 tested, 15% active; Potency, µM (series often up to 46.2 µM), without a hit: at the top dose activity change, negative = growth inhibition, actives largely listed as inhibitors; DT40 Tdp1-/- hTDP1 cells, no CPT, ATP luminescence, 48 h; AID 686978, 2013; note: nearly all actives have a fitted effect of over 55% in size
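Cells were dispensed at 400 per well, compounds added by pin tool, plates incubated ≥48 hr at 37 °C, then CellTiter-Glo added for 30 min at room temperature before luminescence reading. Line: DT40 Tdp1-/- complemented with hTDP1; camptothecin omitted.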
ELG1 repair inh: qHTS screen for small molecules that inhibit ELG1-dependent DNA repair in human embryonic kidney (HEK293T) cells expressing luciferase-tagged ELG1; HEK293T ELG1-luciferase reporter, luminescence, 16 h; DNA damage induced by 5-fluorouridine; 330,000 tested, 2.3% active; Potency, µM (doses to about 46.1 µM), for the others: at the highest dose activity change, negative = inhibition, actives largely listed as inhibitors; AID 504467, 2011; note: nearly all actives have a fitted effect of over 55% in size
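Reporter activity after DNA damage by 5-fluorouridine is monitored. Compound-treated cells incubate 16 hr at 37 °C, then ONE-Glo is added for 30 min before luminescence reading.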
VP16 counter: VP16 counterscreen qHTS for inhibitors of ROR gamma transcriptional activity; Potency, µM (titrated, usually from 53.6 µM), for the others: top-dose activity, negative = inhibition, usual class: inhibitors; AID 2546, 2010; Drosophila S2 Gal4-VP16 UAS-luciferase, luminescence, 20 h; 310,000 tested, 3.5% active;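 note: Gal4-VP16 expression switched on by copper sulfate through the metallothionein promoter; nearly all actives have a fitted effect of over 50% in size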
RORgamma inh: qHTS for inhibitors of ROR gamma transcriptional activity | Drosophila S2 Gal4-RORgamma UAS-luciferase reporter, 20 h | Potency, µM (series often up to 53.6 µM), for the others: top-dose activity change, negative = inhibition, actives largely listed as inhibitors | 310,000 tested, 5.4% active; note: nearly all actives have a fitted effect of over 60% in size
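Stably transfected Drosophila Schneider cells are the test system, with ROR gamma fused to Gal4 and luciferase under UAS control; luminescence is read after 20 hr of 700 uM copper sulfate induction at ambient temperature.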
12-LOX inh: Primary qHTS assay for inhibitors of human arachidonate 12S-lipoxygenase (ALOX12): Round 2. Polyunsaturated fatty acid lipoxygenase ALOX12 (Homo sapiens), P18054. purified 12hLO, xylenol orange hydroperoxide absorbance. Potency, µM (doses to about 108 µM), without a hit: at the highest dose activity change, negative = inhibition, most hits filed as inhibitors. 580,000 tested, 1.1% active. AID 1671190, 2021
Target sequence (P18054 whole entry, looked up): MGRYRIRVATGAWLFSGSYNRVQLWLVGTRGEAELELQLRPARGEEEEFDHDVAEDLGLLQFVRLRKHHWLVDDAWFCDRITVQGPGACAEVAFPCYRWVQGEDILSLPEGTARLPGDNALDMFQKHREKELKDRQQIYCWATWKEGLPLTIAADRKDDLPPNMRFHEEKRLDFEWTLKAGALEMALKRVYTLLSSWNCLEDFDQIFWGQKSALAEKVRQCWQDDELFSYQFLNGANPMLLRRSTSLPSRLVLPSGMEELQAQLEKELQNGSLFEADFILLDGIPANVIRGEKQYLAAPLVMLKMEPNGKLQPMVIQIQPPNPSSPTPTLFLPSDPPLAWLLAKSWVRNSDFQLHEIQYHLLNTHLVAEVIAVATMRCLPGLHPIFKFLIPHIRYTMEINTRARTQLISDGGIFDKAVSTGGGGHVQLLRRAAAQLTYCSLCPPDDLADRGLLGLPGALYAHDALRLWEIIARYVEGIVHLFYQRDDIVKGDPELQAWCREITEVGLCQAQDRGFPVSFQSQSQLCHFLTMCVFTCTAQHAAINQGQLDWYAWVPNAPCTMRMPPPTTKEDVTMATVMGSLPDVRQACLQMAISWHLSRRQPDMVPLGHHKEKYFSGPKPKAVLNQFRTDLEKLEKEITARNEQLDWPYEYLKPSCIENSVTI
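Purified human 12hLO at 150 nM in 25 mM Hepes, 0.01% Triton X-100, pH 7.0, preincubated 15 min at room temperature with compound. Reaction started with 40 uM arachidonic acid, 30 min at room temperature. Hydroperoxide measured by Fe-xylenol orange, 573/405 nm absorbance ratio.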
DT40 TDP1 CPT: qHTS for Inhibitors of human tyrosyl-DNA phosphodiesterase 1 (TDP1): qHTS in cells in presence of CPT. Potency, µM (titrated, usually from 46.2 µM), for inactives: at the highest dose activity change, negative = growth inhibition, actives largely listed as inhibitors. 420,000 tested, 12% active. chicken DT40 Tdp1-/-;hTDP1 cells + 20 nM CPT, ATP luminescence, 48 h; note: nearly all actives have a fitted effect of over 55% in size
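Cell growth measured by CellTiter-Glo luminescence after a minimum 48 h, 37 C compound exposure with 20 nM CPT in Tdp1-knockout DT40 cells stably expressing hTDP1, seeded 400/well; qHTS titration format.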
Numbers without * were called inactive; i = inactive; ? = inconclusive; . = no result given; [ ] = another dose, or the depositor's remark. In the library only some 15% were active in any assay of this set; here they are far more common. Calls come from the whole dose curve; as a rule, active = well fitted curve in the direction sought with a large enough effect; inconclusive = small, poorly fitted or top-dose-only effect, or another doubt; inactive = no such curve, though single readings can be large; an effect the other way counts as inactive or inconclusive. % is set by controls: 0 for no effect and ±100 for the full control effect; potency is the fitted concentration of half-maximal effect.

SMILES | TDP1 cell noCPT | ELG1 repair inh | VP16 counter | RORgamma inh | 12-LOX inh | DT40 TDP1 CPT
O=C(C[C@H]1NC(=O)c2ccccc2NC1=O)Nc1nnc(C2CCCO2)s1 (stereo not given in full) | . | . | . | . | 14.8% | .
c1ccc(-c2ccc(Nc3ccc4ccccc4c3)cc2)cc1 | . | . | . | . | -28.8% | .
CNc1nc(SCC(=O)Nc2ccc(Cl)c(Cl)c2)nc(N2CCOCC2)n1 | ? | 0.7% | ? | -43.3% | i | ?
CN(c1ncccc1CNC(=O)CN1CCCC1=O)C1CCCCC1 | . | . | . | . | 6.5% | .
COc1cc(/C=N/NC(=O)c2ccoc2C)cc(OC)c1OC | 12.6µM* | . | . | . | -6.4% | ?
c1nnc(NC2=NCCCCC2)s1 | 2.4% | 0.0% | 9.0%[0.365 µM] | 31.9% | 3.2% | -2.0%
Cc1cccc(NC(=S)c2nc3ccccc3s2)c1 | ? | ? | 5.01µM* | 1.12µM* | -16.9% | ?
Cc1cc(C)cc(C(=O)/C=C2\NC(=O)CS2)c1 | -10.5% | 0.1% | 5.62µM* | 3.98µM* | -3.3% | -8.8%
CNC(=O)[C@H]1C[C@H](Oc2ccccc2)CN1C(=O)Cn1ccnc1 | . | . | . | . | 15.9% | .
Nn1cnnc1N/N=C/c1cc(Br)cc(Br)c1O | ? | -19.2% | 12.6µM* | 10µM* | 31.1% | ?
COc1ccccc1CN(C)C(=O)C(NC(=O)Cc1cccc2ccccc12)C(C)C (stereo not given) | 23.1µM* | -10.0% | 1.9% | -2.6% | -18.1% | ?
COC(=O)N/N=C/c1cc(Cl)cc(Cl)c1OCc1ccccc1 | ? | -2.5% | -14.5% | -11.4% | 0.0% | 18.4µM*
O=C1c2cc(CO)cc(O)c2C(=O)c2c(O[C@@H]3OC(CO)[C@@H](O)[C@@H](O)[C@@H]3O)cccc21 (stereo not given in full) | -3.0% | . | . | . | ? | -1.7%
O=C(NCc1ccccc1C(F)(F)F)c1n[nH]c2c1CCCC2 | . | . | . | . | 59.9% | .
Cc1nc2ccccc2cc1C(=O)N/N=C/c1ccco1 | -0.4% | 0.0% | ? | ? | 0.2% | -20.1%
C/C(=N\NC(=O)c1ccc(OC2OCCOC2Oc2ccc(C(=O)N/N=C(\C)c3ccncc3)cc2)cc1)c1ccncc1 (stereo not given) | 7.31µM* | ? | ? | ? | -3.5% | 6.51µM*
O=C1C(Nc2ccccc2)=C/C(=N/S(=O)(=O)c2cccs2)c2ccccc21 | 4.61µM* | 6.51µM* | 5.01µM* | 4.47µM* | . | 2.91µM*
CCOc1ccccc1NC(=O)c1cc(S(=O)(=O)NC2CCCC2)ccc1F | ? | . | . | . | -12.2% | -19.0%
CCCCCn1c(=O)c(C(=O)c2ccccc2)nc2ccccc21 | 23.1µM* | -17.0% | 6.2% | 16.9% | 0.0% | ?
CCOc1ccc(CN(C(=O)c2nc(SC)ncc2Cl)C2CCS(=O)(=O)C2)cc1 (stereo not given) | 16.4µM* | . | . | . | -25.4% | -24.9%
COc1ccccc1/C=C1/SC(=S)N(CCC(=O)Nc2cccnc2)C1=O | ? | -1.9% | -8.3% | 22.3% | -13.4% | ?
O=C(NCc1ccnc(OCC(F)(F)F)c1)c1ccc(Cl)o1 | . | . | . | . | 7.9% | .
Cc1ccc2cc(C#N)c(N3CCN(C(=O)c4ccccc4)CC3)nc2c1 | 10.3µM* | ? | -13.8% | 28.2% | 1.6% | 20.6µM*
Cn1cc(C(=O)N2CCC(C(=O)NCc3ccccc3)CC2)c2ccccc21 | . | . | . | . | 26.0% | .
